From PubChem BioAssay
Shn3 inh set2 = Schnurri-3 reporter inhibition in Clone20 osteoblasts | inhibition, % at 12.5 µM | 0.52% of 360,000 active | Clone20 osteoblast Shn3 3'UTR firefly luciferase, 24 h;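 active means mean inhibition of at least 75% with every replicate also reaching 75%; inconclusive means mean inhibition at least 75% but some replicate below; inactive means mean inhibition below 75%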;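 further: 0% = median of neutral control wells and 100% = pilot-screen positive control compound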
HIF-2a block = inhibitors of HIF-2a; inhibition, % at 18.8 µM; AID 624352; 786-0 RCC cells HIF-2a reporter, luciferase luminescence, overnight; 0.72% of 360,000 active;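 active means inhibition of the luminescence signal of 40% or more relative to plate controls, in a single-dose primary screen at 18.75 µM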
LMP1 NFkB inh = Epstein-Barr LMP1 NF-kappaB reporter inhibition; LMP1-induced NF-kappaB luciferase reporter cells, luminescence; inhibition, % at 12.5 µM; 0.69% of 350,000 active; in the data active means inhibition above about 41%; inconclusive means no clear call, values can overlap the other calls;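 further: 0% = neutral control wells and 100% = reference inhibitor control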
TWEAK Fn14 block = blocks TWEAK-Fn14 interaction in a reporter cell assay | TWEAK-stimulated Fn14 reporter cells, luciferase luminescence, 8 h | AID 1159606 | 2% of 360,000 active | inhibition, % at 10 µM; in the data active means inhibition above about 50%
MITF TRPM1 inh = MITF TRPM1 promoter inhibition in SK-MEL-5 cells; SK-MEL-5 TRPM1 promoter luciferase, 24 h; inhibition, % at 12.5 µM; 0.83% of 330,000 active;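 active means mean inhibition across replicates of 60% or more, whatever share of single replicates reaches that level; inconclusive means some that reach 60%, reason not given; inactive means mean inhibition across replicates below 60%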
TROY signal inh = inhibitors of TROY-dependent NF-kB signaling. inhibition, % at 10 µM. 0.98% of 360,000 active. Q293 LMP1-TROYcd NF-kB luciferase reporter, 4 h;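 active means compounds whose plate-normalised and pattern-corrected inhibition of the luciferase reporter signal at the single screening dose is 50% or more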
Numbers without * were called inactive; u = inconclusive; x = no result shown; ! = not active in a repeat. Rows were chosen to be rich in hits. Some 3.4% of all compounds tested hit in one or more screens of this group.

SMILES	Shn3 inh set2	HIF-2a block	LMP1 NFkB inh	TWEAK Fn14 block	MITF TRPM1 inh	TROY signal inh
NNc1nc2c(F)cccc2s1	8	-85	-24	62*	-6	68*
Cc1ccc(C(=O)OC2OC(=O)C(Cl)=C2N2CCOCC2)cc1 (stereo unspecified)	5	-14	5	58*	1	21
Cn1ccc2cc(-c3ccc4ncnc(NCc5cccs5)c4c3)ccc21	17	-31	10	55*	41	12
COc1ccc(O)c(/C=N/Nc2nc(Nc3ccccc3)nc(-n3nc(C)cc3C)n2)c1	65	-156	62*	60*	-9	-28
CCOC(=O)c1cc(-c2ccccc2)n(CC(=O)Nc2ccc(OC)c(OC)c2)c1C	12	27	-15	1	11	5
CCN(CC)c1ccc2cc(C(C)=O)c(=O)oc2c1	11	-119	-9	-21	-9	-25
Cc1ccc2nc(SCC(=O)N3CCCCC3)nc(=O)n2c1	-4	-9	7	13	0	-14
C=CCN(c1ccccc1)S(=O)(=O)c1cccc(C(=O)Nc2nnc(SCC)s2)c1	5	11	-2	13	-5	53*
O=C(Nc1ccc(Cl)cc1Cl)NC1CCN(S(=O)(=O)c2ccc(F)cc2)CC1	5	-13	-7	-16	13	52*
CCN(CC)S(=O)(=O)c1cc(NC(=O)c2ccc3c(c2)NC(=O)C(C)S3)ccc1C (stereo unspecified)	53	0	7	89*	23	67*
S=C(SSC(=S)N1CCOCC1)N1CCOCC1	90*	1	x	17	x	3
CCOC(=O)/C(C#N)=C1/C=C(C)NC(c2ccccc2O)=N1	1	-74	-9	57*	53	54*
CN1CCN(S(=O)(=O)c2ccc(F)cc2)CC1	-17	-1	4	18	x	-11
COc1cc(NC(=O)c2cccc([N+](=O)[O-])c2)ccc1NC(=O)c1ccco1	0	-42	10	-33	-13	13
CCOC1=C2CN(S(=O)(=O)c3ccc(C)cc3)[C@H](c3ccccc3)C[C@@H]2N(S(C)(=O)=O)[C@H](c2ccccc2)C1	-17	16	x	12	x	-1
Cc1cc(C)c(C)c(S(=O)(=O)N2CCN(c3ccccn3)CC2)c1C	4	13	-6	15	2	1
Cc1cc(NC(=O)CSc2nc3ccsc3c(=O)n2CCCC(=O)NCCc2ccccc2)no1	17	13	33	1	20	4
COc1ncnc2c1ncn2CCCN1CCN(c2ncccn2)CC1	-3	1	3	8	x	-14
CCN1CCN(Cc2ccc(NC(=O)c3ccc(C)c(NC(=O)N4CCNC4=O)c3)cc2C(F)(F)F)CC1	7	3	47*!	-65	12	12
COc1ccc(-c2nc3ccccn3c2Cl)cc1	-17	-48	-15	52*	-15	3
CC(C)c1ccccc1-n1c(SCC(=O)N2CCc3ccccc3C2)nc2ccccc2c1=O	96*	25	-2	46	18	54*
COc1ccc(-c2c(C)nc3c(-c4ccccn4)cnn3c2N)cc1	11	-219	-71	56*	x	59*
CCOC(=O)NCc1ccc(S(=O)(=O)Nc2ccc(C)cc2)cc1	8	15	3	-3	3	15
COc1ccc(C(C)=O)cc1CC1(C)C(=O)Nc2ccc(-c3ccccc3OC)cc21 (stereo unspecified)	-7	3	x	0	x	11
c1ccc(N2CCN(c3ncnc4sc5c(c34)CCC5)CC2)cc1	28	-2	20	59*	-11	44
SMILES	Shn3 inh set2	HIF-2a block	LMP1 NFkB inh	TWEAK Fn14 block	MITF TRPM1 inh	TROY signal inh
O=C(OCC(=O)c1cccs1)c1ccccc1	-180	-54	-14	-14	-20	-65
Cn1c(N2CCN(c3ccccn3)CC2)nc2c1c(=O)n(Cc1ccc(Cl)cc1)c(=O)n2C	20	14	14	52*	9	54*
NC(Cc1c[nH]c2ccccc12)C(=O)NCc1ccco1 (stereo unspecified)	-14	7	0	-7	1	9
CC1CCc2nc(NC(=O)C3COc4ccccc4O3)sc2C1 (stereo unspecified)	32	-1	40	96*	31	82*
C=CCSC(=S)NC1CCS(=O)(=O)C1 (stereo unspecified)	-22	31	12	38	69*	15
CC(=O)Nc1ccc(C(=O)N/N=C/c2cc(Br)cc(Br)c2O)cc1	7	-1	3	-12	22	25
O=C(O)Cc1ccc(C(=O)c2ccccc2)s1	x	10	2	4	-10	-5
CC(=O)Nc1cccc(NC(=O)CSc2ncc(C(=O)Nc3ccccc3)c(=O)n2C)c1	10	1	-12	2	67*	14
COc1ccc(-c2coc3c(C(=O)NCc4ccc(F)c(F)c4)cccc23)c(C)c1	58	-8	x	26	x	19
CC1CN(c2ncnc3c2cnn3-c2ccc(Cl)cc2)CC(C)O1 (stereo unspecified)	-39	-208	-46	50	-63	55*
CCOC(=O)[C@@H](NC(=O)CC[C@H]1O[C@@H](n2cc(C)c(=O)[nH]c2=O)C[C@@H]1O)C(C)C	-18	3	-6	-27	x	-5
O=C(CCC1CCN(C(=O)CC2=CCCCC2)CC1)NCc1ccc(F)cc1	5	13	3	-15	x	2
CCOc1ccc(-c2nnc(SCC(=O)NC(C)(C)C)nc2-c2ccc(OCC)c(OC)c2)cc1OC	19	21	17	-21	23	5
Oc1ccc2ccccc2c1N=Nc1ccccc1F	-25	-121	-16	-9	16	-52
Cc1c(/C(O)=C2\C(=O)C(=O)N(CCN(C)C)C2c2ccccc2)cnn1-c1ccccc1 (stereo unspecified)	x	18	18	57*	5	44
CCCNC(=O)C1(C)CCN1C(=O)Cc1ccc(C(C)(C)C)cc1 (stereo unspecified)	-4	7	x	-11	x	-9
CCOC(=O)[C@]12CCC=C1N(Cc1ccc3c(c1)OCO3)C(=O)[C@H](CC(=O)NCC1CCCCC1)C2	x	0	x	-16	x	-16
O=[N+]([O-])c1cnn(-c2nc(-c3cccs3)cc(C(F)(F)F)n2)c1	3	6	-1	1	-9	-24
OC[C@@H]1CN(CCN2CCOCC2)C[C@H](n2cnc3c(NC4CCC4)ncnc32)O1	-12	-3	x	-31	x	6
Cc1cccc2c1c1ccc3c(c1n2C)C(=O)C=CC3=O	51	6	-46	20	94*	4
CCC(=O)NC(c1ccc(Cl)cc1Cl)c1ccc2cccnc2c1O (stereo unspecified)	u	-21	49*	-29	57	-17
CCN(CC)CCCNc1ncnc2scc(-c3ccc(F)cc3)c12	-5	16	-4	5	5	-48
COc1ccc(OC)c(Nc2ncnc3c2cnn3-c2ccccc2)c1	-51	-138	-4	-1	-20	-18
CCN(CC)S(=O)(=O)c1ccc(Cl)c(NC(=S)NC(=O)C2CCCC2)c1	72	12	7	56*	16	55*
C#CCOc1ccc2c3c(c(=O)oc2c1)CCCC3	-17	-109	-2	-35	1	-13
